Measurements published in ChEMBL document CHEMBL1201862, “PubChem BioAssay data set” (2004).
Out of some 400,000 compounds screened, about 2,100 (0.53%) were called active. Another 14% or so got no clear call; they are omitted. How the calls were made is not given here. Many of the other results were omitted from the sample, so actives are more common in it than they were.

Each compound was assayed against Ataxin-2 (Homo sapiens) (UniProt Q99700) (assay: qHTS for Inhibitors of ATXN expression.).
Sequence of Ataxin-2 (Homo sapiens) (Q99700 whole entry): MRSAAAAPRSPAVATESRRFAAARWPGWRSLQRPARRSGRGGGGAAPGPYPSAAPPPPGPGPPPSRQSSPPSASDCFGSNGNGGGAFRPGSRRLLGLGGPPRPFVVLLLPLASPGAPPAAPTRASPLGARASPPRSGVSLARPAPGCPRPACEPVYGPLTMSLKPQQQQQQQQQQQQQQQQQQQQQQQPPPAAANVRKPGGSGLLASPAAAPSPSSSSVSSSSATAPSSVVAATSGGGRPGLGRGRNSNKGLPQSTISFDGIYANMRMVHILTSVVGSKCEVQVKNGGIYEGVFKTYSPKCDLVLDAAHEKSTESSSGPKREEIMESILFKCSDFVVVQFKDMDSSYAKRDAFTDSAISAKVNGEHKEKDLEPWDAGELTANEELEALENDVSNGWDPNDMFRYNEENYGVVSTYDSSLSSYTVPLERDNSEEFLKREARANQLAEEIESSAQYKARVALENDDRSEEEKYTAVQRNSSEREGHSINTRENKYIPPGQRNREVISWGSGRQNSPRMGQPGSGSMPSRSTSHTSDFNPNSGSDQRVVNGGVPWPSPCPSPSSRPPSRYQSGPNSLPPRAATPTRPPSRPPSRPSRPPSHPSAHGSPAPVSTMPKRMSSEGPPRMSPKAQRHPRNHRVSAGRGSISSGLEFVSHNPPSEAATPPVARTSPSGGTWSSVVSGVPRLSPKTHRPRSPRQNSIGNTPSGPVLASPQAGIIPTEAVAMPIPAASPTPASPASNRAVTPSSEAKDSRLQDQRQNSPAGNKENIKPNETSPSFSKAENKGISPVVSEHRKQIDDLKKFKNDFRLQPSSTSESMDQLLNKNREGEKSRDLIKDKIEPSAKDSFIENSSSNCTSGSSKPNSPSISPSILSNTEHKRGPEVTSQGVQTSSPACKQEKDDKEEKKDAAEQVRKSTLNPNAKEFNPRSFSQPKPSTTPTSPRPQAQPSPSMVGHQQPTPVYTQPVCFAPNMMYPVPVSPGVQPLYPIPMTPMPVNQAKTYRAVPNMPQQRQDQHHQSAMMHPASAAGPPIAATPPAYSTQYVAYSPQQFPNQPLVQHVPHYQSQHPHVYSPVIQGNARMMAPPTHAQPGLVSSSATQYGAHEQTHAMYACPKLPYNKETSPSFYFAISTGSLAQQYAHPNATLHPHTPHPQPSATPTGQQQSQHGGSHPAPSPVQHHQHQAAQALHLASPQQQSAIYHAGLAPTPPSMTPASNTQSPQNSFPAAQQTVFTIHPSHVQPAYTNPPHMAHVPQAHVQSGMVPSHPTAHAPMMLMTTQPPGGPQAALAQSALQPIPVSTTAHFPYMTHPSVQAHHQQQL
Assay type: functional
For `C=CC[C@H](CC(=O)N(CCO)Cc1ccccc1)C(=O)N[C@H](COC(=O)[C@@H](CC=C)CC(=O)OC(C)(C)C)c1ccccc1`, the Potency was 35.5 µM (active).
For `CS(=O)(=O)c1nc(-c2ccccc2)cc(C(F)(F)F)n1`, the Potency was 35.5 µM (active).
In the case of `Nc1ccc2nc(-c3ccccc3)cnc2c1`, the Potency is reported as “inactive”.
`Cc1cccc(OCC(O)Cn2c(=N)n(CCN3CCCCC3)c3ccccc32)c1` (configuration not stated) was tested, and the Potency was 39.8 µM (active).
In the case of `CCOC(=O)COc1ccccc1/C=C\[N+](=O)[O-]`, the Potency is reported as 6.31 µM (active).
With `CCOc1ccc(S(=O)(=O)NCC(c2ccc3c(c2)OCO3)N2CCN(C)CC2)cc1` (configuration not stated) the Potency was “inactive”.
For `CN(C(=O)COC(=O)c1cc(-c2ccc(Cl)s2)nc2ccccc12)C1CCS(=O)(=O)C1` (configuration not stated), the Potency was “inactive”.
With `Cc1ccc(NC(=O)Cn2c(O)c(N=NC(=O)c3cc4ccccc4cc3O)c3ccccc32)cc1` the Potency was 8.91 µM (active).
For `CCOC(=O)c1cc2c(=O)n3ccccc3nc2n(C(C)C)/c1=N\C(=O)c1c(-c2c(F)cccc2Cl)noc1C`, the Potency was “inactive”.
With `N=c1oc2cc(O)ccc2cc1C(=O)Nc1ccc(Br)cc1` the Potency was “inactive”.
`Cn1c(N)nc2nc(CCc3ccccc3)c(O)nc2c1=O` was tested, and the Potency was “inactive”.
For `O=C(NCCc1cccc(Cl)c1)c1ccc(OC2CCN(Cc3ccccn3)CC2)cc1`, the Potency was 35.5 µM (active).
In the case of `Cn1nnnc1SCC1=C(C(=O)O)N2C(=O)C(NC(=O)Cn3nc(C(F)F)cc3C3CC3)C2SC1` (configuration not stated), the Potency is reported as “inactive”.
For `C=CCSc1nnc(C)c(/C=C/Nc2ccc(Cl)cc2)n1`, the Potency was “inactive”.
For `CCCS(=O)(=O)c1ccc(COC(=O)c2cccc(NC(=O)C(C)C)c2)cc1`, the Potency was “inactive”.
`O=C(Cn1nc(C(F)(F)F)c2c1CCCC2)Nc1ccc(Cl)cc1` was tested, and the Potency was 39.8 µM (active).
In the case of `CCCn1nc(NC(=O)C(C)C)c2cc3cc(OC)ccc3nc21`, the Potency is reported as “inactive”.
For `COc1ccc(-c2cc(Cl)cc3c(=O)c4ccccc4n(C)c23)cc1F`, the Potency was “inactive”.
`Cc1cc(O)c(C(=O)/C=C/c2ccc(Cl)cc2)c(=O)o1` was tested, and the Potency was “inactive”.
In the case of `CCc1ccc(-c2cc(C(F)(F)F)n3nc(C(=O)Nc4cnn(Cc5ccccc5C)c4)cc3n2)s1`, the Potency is reported as “inactive”.
`COCC1CCCN(Cc2cn(-c3ccccc3F)nc2-c2cc(C)sc2C)C1` (configuration not stated) was tested, and the Potency was “inactive”.
With `CCOC(=O)C1CCN(Cc2ccc3ccccc3c2)CC1` the Potency was “inactive”.
For `CCOC(=O)c1c(N=C(S)N2CCOCC2)sc(C)c1C`, the Potency was “inactive”.
In the case of `Cc1cc(C)c(CN2CCN(CCCn3cnc(C(=O)Nc4ccc(C)c(C)c4)n3)CC2)c(C)c1`, the Potency is reported as 35.5 µM (active).
For `Cn1nc(C(=O)Nc2cccc(S(=O)(=O)N3CCCC3)c2)c2ccccc2c1=O`, the Potency was “inactive”.
With `COc1ccc(CCNC(=O)C(=O)NCC2OCCN2S(=O)(=O)c2ccc(OC)c(OC)c2)cc1` (configuration not stated) the Potency was “inactive”.
For `COc1ccc(C2=NN(C(=O)COC(=O)c3ccc(S(C)(=O)=O)c([N+](=O)[O-])c3)C(c3ccco3)C2)cc1` (configuration not stated), the Potency was 23.8 µM (active).
`COc1cc(CCN=Cc2cc(Cl)cc(Cl)c2O)c([N+](=O)[O-])cc1OC` was tested, and the Potency was “inactive”.
For `COc1ccccc1-c1c(C#N)c(N)nc2c1CCC2`, the Potency was “inactive”.
For `CC(=O)c1sc(NC(=O)CN2C(=O)C3CCCCC3C2=O)nc1-c1ccccc1` (configuration not stated), the Potency was “inactive”.
In the case of `CCOc1ccc(C2C(C(=O)OC)=CN(CCOC)C=C2C(=O)OC)cc1`, the Potency is reported as “inactive”.
With `CCOC(=O)/C(=C\C=C1/Sc2ccccc2N1CC)C(C)=O` the Potency was “inactive”.
In the case of `CN=C(S)Nc1ccc(OCc2ccccc2)cc1`, the Potency is reported as “inactive”.
In the case of `Cc1ccc(NC(=S)N(CCCN2CCCC2)Cc2cccn2Cc2ccc(Cl)cc2)cc1`, the Potency is reported as 39.8 µM (active).
For `NNC(=O)c1oc2nc(-c3ccccc3)cc(-c3ccccc3)c2c1N`, the Potency was “inactive”.
With `COc1ccc(CN(C)CC(O)COc2ccc(-c3ccccc3)cc2)cc1OC` (configuration not stated) the Potency was 11.2 µM (active).
With `O=C(/C=C/Nc1ccc(S(=O)(=O)Nc2ncccn2)cc1)c1ccc(Cl)c(Cl)c1` the Potency was “inactive”.
`O=C1OCCN1C(=O)[C@H]1[C@H](c2ccc(F)cc2)C(c2ccc(F)cc2)=NN1c1ccccc1` was tested, and the Potency was “inactive”.
In the case of `N#C/C(=C\c1ccc(-c2ccccc2C(=O)O)o1)c1nc2ccccc2[nH]1`, the Potency is reported as “inactive”.
For `CC12CCC(C(=O)N(CC3CO3)C1=O)C2(C)C` (configuration not stated), the Potency was “inactive”.
For `CS(=O)(=O)c1cnc2c(-c3ccsc3)cnn2c1N`, the Potency was “inactive”.
For `COc1ccc(C2CC(c3cccc(Br)c3)=NN2c2ccc(S(N)(=O)=O)cc2)cc1` (configuration not stated), the Potency was “inactive”.
With `COc1ccc(Cl)cc1NC(=O)COC(=O)c1ccc(C)o1` the Potency was “inactive”.
`COc1cc2c(cc1OC)C(c1ccc(-c3ccccc3Cl)o1)=NCC2` was tested, and the Potency was 39.8 µM (active).
With `CC(C)(C)NC(=O)C(c1ccncc1)N(C(=O)C1CSC(=O)C1)c1ccccc1` (configuration not stated) the Potency was “inactive”.
With `Cc1nn(Cc2ccccc2Cl)c(C)c1C(=O)N(C)CC(=O)Nc1cccc(F)c1` the Potency was “inactive”.
`CC(=O)Oc1c(-c2ccco2)oc2ccccc2c1=O` was tested, and the Potency was “inactive”.
For `O=C(NN=C1CCCC1)NC1CCCCC1`, the Potency was “inactive”.
For `Cc1c2ccccc2nc2c(F)c(N(C)C)c(F)c(F)c12`, the Potency was “inactive”.
For `c1ccc(C(c2cccs2)c2c[nH]c3ccccc23)cc1` (configuration not stated), the Potency was 39.8 µM (active).
In the case of `COc1c(C)cc(S(=O)(=O)N2CCOCC2)c(C)c1C`, the Potency is reported as “inactive”.
`COc1ccc(-c2cc(C(F)(F)F)n3ncc(C(=O)N4CCc5ccccc5C4)c3n2)cc1` was tested, and the Potency was “inactive”.
In the case of `Cc1cc(N2CCN(C)CC2)nc2ccc(NC(=O)Nc3ccccc3Br)cc12`, the Potency is reported as 39.8 µM (active).
In the case of `COc1cc(C(=O)N2C(=O)c3cccc(N)c3C2=O)cc(OC)c1OC`, the Potency is reported as “inactive”.
For `Cc1cc(C)c(C(CC(=O)c2cccs2)C(C#N)C#N)c(C)c1` (configuration not stated), the Potency was 31.6 µM (active).
`CC(C)CC(N)c1csc(Nc2cc(Oc3ccccc3)ncn2)n1` (configuration not stated) was tested, and the Potency was 39.8 µM (active).
For `Cc1cc(NC(=O)COC(=O)c2cccc(O)c2)no1`, the Potency was “inactive”.
For `N#Cc1nc(-c2cccc3ccccc23)oc1NCC1CCCO1` (configuration not stated), the Potency was “inactive”.
In the case of `Cc1cc(C)cc(OCC(=O)NC2CCCc3ccccc32)c1` (configuration not stated), the Potency is reported as “inactive”.
In the case of `C#CCOCCOCCOCCNc1nc(N2CCN(C(=O)CCCCCCCCCCNC(=O)[C@H]([C@@H](C)CC)n3cc(CCCCN=C(N)N)nn3)CC2)nc(N2CCN(C(=O)CCCCCCCCCCNC(=O)[C@H](CO)n3cc(CCCSC)nn3)CC2)n1`, the Potency is reported as 35.5 µM (active).
`COc1ccc(-c2nc(C#N)c(N3CCCCC3)o2)cc1` was tested, and the Potency was “inactive”.
In the case of `CCOc1ccccc1NC(=O)c1cc(SC)ccc1Cl`, the Potency is reported as “inactive”.
In the case of `COc1ccc(NC2=C(C(C)=O)C(c3ccc(OC)cc3)C(C(C)=O)C(C)(O)C2)cc1` (configuration not stated), the Potency is reported as “inactive”.
In the case of `CCCN(CCC)CC(O)Cn1cc(/C=C/C(=O)c2ccc(Br)cc2)c2ccccc21` (configuration not stated), the Potency is reported as “inactive”.
For `COc1ccc(Oc2ccc(/C=C/C(=O)c3cccc(OC)c3)cc2[N+](=O)[O-])cc1`, the Potency was 39.8 µM (active).
For `NS(=O)(=O)c1cccc(NC(=O)CSc2n[nH]c(-c3cccs3)n2)c1`, the Potency was “inactive”.
In the case of `CCNS(=O)(=O)c1ccc(CCC(=O)N2CCc3ccccc3C2)cc1`, the Potency is reported as “inactive”.
